High-throughput results (PubChem BioAssay)
aSyn UTR inh: MLPCN primary screen, SNCA 5' untranslated region. AID 1813. inhibition, % (tested at 7.5 µM). alpha-synuclein 5'UTR reporter, inhibitor activity. 300,000 tested, 0.82% active; in the data active means inhibition above about 60%; inconclusive means no clear call, values can overlap the other calls;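 further: H4 neuroglioblastoma cells stably carrying SNCA 5'UTR luciferase fusion; 0% = DMSO wells and 100% = positive control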
TWEAK-Fn14 inh: blocks TWEAK-Fn14 interaction in a reporter cell assay | AID 1159606 | 360,000 tested, 2% active | TWEAK-stimulated Fn14 reporter cells, luciferase luminescence, 8 h | inhibition, % at 10 µM; in the data active means inhibition above about 50%
C8 TRAIL sens: sensitizes caspase-8 expressing cells to TRAIL; NB7+C8 cells + TRAIL, ATPlite viability luminescence; inhibition (viability loss, TRAIL sensitization), % at 10 µM; 360,000 tested, 1% active; AID 624354;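 active means compounds causing at least 50% loss of cell viability in the single-dose screen, relative to plate controls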
HIF-2a block: blocks HIF-2a reporter activity | 786-0 RCC cells HIF-2a reporter, luciferase luminescence, overnight | 360,000 tested, 0.72% active | AID 624352 | inhibition, % at 18.8 µM;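 active means inhibition of the luminescence signal of 40% or more relative to plate controls, in a single-dose primary screen at 18.75 µM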
TROY signal inh: inhibitors of TROY-dependent NF-kB signaling; Q293 LMP1-TROYcd NF-kB luciferase reporter, 4 h; inhibition, % at 10 µM; 360,000 tested, 0.98% active;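 active means compounds whose plate-normalised and pattern-corrected inhibition of the luciferase reporter signal at the single screening dose is 50% or more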
HSP90 inh: HSP90 refolding inhibition in rabbit reticulocyte lysate. luciferase refolding luminescence, 3 h. inhibition, % at 5.6 µM. 290,000 tested, 0.91% active. AID 1789;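 active means inhibition above the screen-wide mean plus 3 SD, computed separately per campaign, cut at about 16% in these data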;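 further: 0% = DMSO wells and 100% = 60 µM geldanamycin wells; inhibitors lower the luminescence because luciferase stays unfolded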
Mdm2-MdmX confirm: confirmation of inhibitors of human Mdm2/MdmX interaction, set 2 | shares compounds with HIF-2a block | SaOS-2 split-luciferase Mdm2/MdmX complementation, luminescence | inhibition, % at 8 µM | 740 tested, 99% active | AID 504601;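 active means mean inhibition of the luminescence signal across two replicates at or above 26 percent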
Target sequence (O15151 whole entry, looked up): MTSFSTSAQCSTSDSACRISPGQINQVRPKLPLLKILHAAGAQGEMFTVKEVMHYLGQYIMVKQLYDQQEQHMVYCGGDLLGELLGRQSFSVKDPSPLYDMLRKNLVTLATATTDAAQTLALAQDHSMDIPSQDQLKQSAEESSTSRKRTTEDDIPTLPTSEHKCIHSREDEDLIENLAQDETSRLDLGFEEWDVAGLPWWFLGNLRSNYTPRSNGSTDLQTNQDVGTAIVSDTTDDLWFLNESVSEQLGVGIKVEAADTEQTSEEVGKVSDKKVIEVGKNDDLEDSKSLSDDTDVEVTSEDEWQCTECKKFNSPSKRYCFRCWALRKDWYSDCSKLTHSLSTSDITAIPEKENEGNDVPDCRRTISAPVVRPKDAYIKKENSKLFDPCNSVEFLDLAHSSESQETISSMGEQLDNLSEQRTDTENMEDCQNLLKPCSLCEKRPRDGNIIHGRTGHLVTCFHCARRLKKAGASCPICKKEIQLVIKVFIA
Target sequence (Q00987 whole entry, looked up): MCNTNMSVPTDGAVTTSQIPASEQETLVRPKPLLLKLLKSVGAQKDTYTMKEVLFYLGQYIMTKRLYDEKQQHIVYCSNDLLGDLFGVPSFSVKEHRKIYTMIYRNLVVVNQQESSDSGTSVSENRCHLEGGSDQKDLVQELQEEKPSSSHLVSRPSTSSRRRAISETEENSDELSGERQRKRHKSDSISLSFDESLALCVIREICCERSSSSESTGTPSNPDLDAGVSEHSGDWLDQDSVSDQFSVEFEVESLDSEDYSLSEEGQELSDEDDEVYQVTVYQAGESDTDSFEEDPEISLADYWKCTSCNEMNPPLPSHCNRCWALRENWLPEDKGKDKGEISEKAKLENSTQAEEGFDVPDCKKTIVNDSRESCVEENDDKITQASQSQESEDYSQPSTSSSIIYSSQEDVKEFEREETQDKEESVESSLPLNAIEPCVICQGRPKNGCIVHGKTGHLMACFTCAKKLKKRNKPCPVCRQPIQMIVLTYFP
HIF-2a inh conf: HIF-2a inhibition, single concentration confirmation | shares compounds with HIF-2a block | 786-0 RCC cells, HIF-2a luciferase reporter luminescence, overnight | inhibition, % at 18.8 µM | 1,800 tested, 56% active;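 active means mean inhibition across four replicates of at least 40 percent at the single tested concentration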
HIF-1a cs: counter-screen for HIF-2a inhibitors: HIF-1a inhibition in MiaPaCa-2 cells. 1,800 tested, 72% active. inhibition, % at 18.8 µM. MiaPaCa-2 HIF-1a luciferase reporter, desferoxamine, overnight. shares compounds with HIF-2a block;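 active means mean inhibition of the reporter signal across four replicates at the single tested dose of 50% or more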
* marks the source's active call; other numbers are inactive results; ? = inconclusive; · = no result given. Compounds with a hit are over-represented: about 3.9% of the library has one in this group of screens.

SMILES | aSyn UTR inh | TWEAK-Fn14 inh | C8 TRAIL sens | HIF-2a block | TROY signal inh | HSP90 inh | Mdm2-MdmX confirm | HIF-2a inh conf | HIF-1a cs
O=C1c2cccc3c([N+](=O)[O-])ccc(c23)C(=O)N1c1ccc(Cl)cn1 | 36.3 | 6.8 | 39.3 | 30.9 | 61.8* | 0.1 | 103.0* | · | ·
CN(Cc1ccco1)C(=O)CC[C@H]1O[C@@H](n2ccc(=O)[nH]c2=O)[C@H](O)[C@@H]1O | · | 6.5 | -9.1 | 10.4 | 6.1 | · | · | · | ·
CC1(Oc2ccc(CC#N)cc2)CCN(Cc2ccc(-n3ccnc3)cc2)C1 (stereo not drawn) | · | -2.0 | -14.5 | -3.1 | 5.0 | · | · | · | ·
O=C1NC[C@H](CCCCN2C[C@H](Cc3ccc(O)cc3)N(CCc3ccccc3)C(=O)C2=O)N(CCc2ccc(O)cc2)C1=O | · | 9.7 | 7.5 | 10.2 | -13.0 | · | · | · | ·
COc1ccccc1N(Cc1cc(=O)[nH]c2ccccc12)C(=O)c1ccccc1 | 10.7 | 80.6* | -27.5 | 67.3* | 81.7* | 0.8 | · | -4.4 | 1.9
CCSCCc1nnc(NC(=O)Nc2cccc(C(F)(F)F)c2)s1 | 25.5 | 63.8* | 43.5 | 8.8 | 63.0* | 1.7 | 98.0* | · | ·
COCCN1Cc2cccc(C(=O)Nc3ccc(C)cc3)c2C1=O | -8.0 | -12.1 | -0.5 | -37.5 | -10.2 | 1.3 | · | · | ·
COc1ccc(-n2c(C)c([N+](=O)[O-])c3ccc(O)c(CN(C)C)c32)cc1 | -9.6 | 79.6* | 24.9 | 14.5 | · | 1.8 | 94.2* | · | ·
Cc1cccc(N(Cc2cc(=O)[nH]c3ccccc23)C(=O)CCl)c1 | 2.5 | 86.5* | 84.0* | 65.0* | 24.4 | 0.0 | 102.0* | 90.2* | 103.7*
O=c1cc(-c2ccc(Cl)c(Cl)c2)[nH][nH]1 | 9.3 | -0.3 | -6.3 | 3.6 | -1.8 | 12.6 | · | · | ·
COc1ccc(-c2oc3ccccc3c(=O)c2OC(C)=O)cc1 | -174.0 | 19.7 | 28.6 | -51.1 | -9.7 | -4.9 | 92.7* | · | ·
O=c1c2ccccc2sc2ccc(C#CC3(O)CCCCC3)cc12 | 103.8* | 106.8* | 93.1* | 86.7* | 92.4* | · | · | 93.8* | 103.5*
O=C(NCc1ccccc1)C1c2ccccc2OCC(=O)N1Cc1ccccc1 (stereo not drawn) | · | -3.4 | -15.9 | 6.5 | -13.0 | · | · | · | ·
O=[N+]([O-])c1cc(S(=O)(=O)N2CCCCCC2)ccc1F | · | -0.5 | 74.7* | 94.2* | 9.4 | 2.6 | · | 87.3* | 104.8*
O=C(c1cccs1)N1CCN=C1SCc1ccc(F)cc1 | -1.7 | 7.3 | 11.5 | 52.0* | 72.6* | -4.7 | · | -31.7 | 17.5
CCOC(=O)c1sc2nc(NC(=O)C3CC3)sc2c1C | -201.3 | -44.0 | 1.5 | -149.9 | -51.2 | 0.1 | · | · | ·
CC(C)C[C@H](NC(=O)CC[C@H]1O[C@@H](n2ccc(=O)[nH]c2=O)[C@H](O)[C@@H]1O)C(=O)O | · | -12.2 | -2.4 | 11.9 | 0.8 | · | · | · | ·
COC(=O)COc1ccc(-c2nccc(-c3ccccn3)n2)cc1 | 57.4 | 60.7* | 5.6 | 70.9* | 8.6 | 1.4 | · | 91.2* | 63.6*
Cc1ccc(N2Cc3ccccc3C2=S)cc1 | -154.0 | -19.2 | 35.3 | 84.1* | -25.0 | 6.9 | · | -218.4 | -74.0
Cc1cc(C)c(C(=O)/C=C/c2ccc(C(C)C)cc2)c(=O)[nH]1 | -90.5 | 92.6* | 13.3 | 59.4* | 54.5* | 1.8 | 102.7* | 52.5* | 102.2*
CCN1CCN(c2nc(Nc3ccc(NC(C)=O)cc3)nc(Nc3ccc(NC(C)=O)cc3)n2)CC1 | -2.8 | 14.2 | 0.3 | 67.7* | 63.4* | -0.1 | · | -5.4 | 9.3
C[C@H](CO)N1C[C@H](C)[C@@H](CN(C)Cc2ccccn2)Oc2ncc(-c3ccccc3)cc2C1=O | · | -0.2 | 3.9 | 8.7 | 4.6 | · | · | · | ·
Cc1ccc(C2=C(O)c3ccccc3C(=O)C2=O)cc1 | 3.9 | 2.8 | 2.2 | 0.9 | -15.8 | 0.6 | · | · | ·
O=c1c2ccccc2cnn1CCOc1ccccc1 | 72.1* | 97.1* | 37.9 | 53.8* | 71.8* | 68.3* | · | 64.3* | 70.5*
